Where “and” joins values, the source holds several entries; their conditions need not be identical. Equal values may be shown once. The source holds several records for some structures; these can differ, active in one and inactive in another. Calls of active or inactive are those of the source. Unless noted, calls follow the shape of the dose curve; as a rule, active = well fitted curve in the direction sought with a large enough effect in the repeat runs; inconclusive = weak or mixed curves; inactive = no such curve, though single readings can be large; an effect the other way counts as inactive or inconclusive.
What was measured:
[1] = qHTS assay to identify small molecule antagonists of the glucocorticoid receptor (GR) signaling pathway - cell viability counter screen (AID 720693); conditions: GR-bla HeLa viability, CellTiter-Glo luminescence, 18 h, with 5 nM dexamethasone present; series mostly up to 58.5 µM; also: nearly all actives have a fitted effect of over 55% in size; also: potency is read from the fitted curve at half-maximal effect
[2] = qHTS assay for identifying genotoxic compounds that show differential cytotoxicity against isogenic chicken DT40 cell lines with known DNA damage response pathways - wild type cell line (AID 743012); conditions: DT40 wild type chicken cells viability, CellTiter-Glo, 40 h; series mostly up to 68.4 µM; also: nearly all actives have a fitted effect of over 60% in size; also: potency is read from the fitted curve at half-maximal effect
How it was run: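 Cytotoxicity in repair-proficient parental chicken DT40 cells serves as the comparator for Rad54/Ku70- and Rev3-deficient lines. Cells were exposed to compounds for 40 h at 37 C/5% CO2, and ATP-based luminescence (CellTiter-Glo) measured viability.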

[3] = qHTS assay for identifying genotoxic compounds that show differential cytotoxicity against isogenic chicken DT40 cell lines with known DNA damage response pathways - Rev3 mutant cell line (AID 743014); conditions: chicken DT40 Rev3-/- viability, CellTiter-Glo, 40 h; series mostly up to 68.4 µM; also: nearly all actives have a fitted effect of over 55% in size; also: potency is read from the fitted curve at half-maximal effect
[4] = qHTS assay for identifying genotoxic compounds that show differential cytotoxicity against isogenic chicken DT40 cell lines with known DNA damage response pathways - Rad54/Ku70 mutant cell line (AID 743015); conditions: DT40 Rad54/Ku70 mutant viability, CellTiter-Glo, 40 h; series mostly up to 66.8 µM; also: nearly all actives have a fitted effect of over 60% in size; also: potency is read from the fitted curve at half-maximal effect
[5] = qHTS assay to identify small molecule antagonists of the androgen receptor (AR) signaling pathway - cell viability counter screen (AID 743033; also: nearly all actives have a fitted effect of over 45% in size; also: potency is read from the fitted curve at half-maximal effect); conditions: AR-bla HEK293 viability, CellTiter-Glo luminescence, 16 h; series mostly up to 58.5 µM
[6] = qHTS assay to identify small molecule antagonists of the androgen receptor (AR) signaling pathway using the MDA cell line - cell viability counter screen (AID 743041; also: nearly all actives have a fitted effect of over 45% in size; also: potency is read from the fitted curve at half-maximal effect); conditions: MDA-kb2 viability, CellTiter-Fluor, 16 h, cells co-treated with R1881 androgen agonist; series mostly up to 70.3 µM
How it was run: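 Compound exposure lasted 16 h at 37C in MDA-kb2 AR-luc cells stimulated with R1881. Protease-based CellTiter-Fluor reagent was applied for the final 30 min and fluorescence measured.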

[7] = qHTS assay to identify small molecule antagonists of the thyroid receptor (TR) signaling pathway - cell viability counter screen (AID 743064); conditions: GH3.TRE-Luc viability, CellTiter-Fluor, 24 h; series mostly up to 70.3 µM; also: nearly all actives have a fitted effect of over 50% in size; also: potency is read from the fitted curve at half-maximal effect
How it was run: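 In-well cytotoxicity read by CellTiter-Fluor (30 min, 37 C) following 23.5 h exposure of GH3 cells bearing a TRE-luciferase sensor. Compounds were added alongside 1 nM (final) T3 to drive TR transactivation.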

[8] = qHTS assay to identify small molecule antagonists of the thyroid receptor (TR) signaling pathway (AID 743065); conditions: GH3.TRE-Luc, T3-stimulated luciferase inhibition, 23.5 h; series mostly up to 70.3 µM; also: nearly all actives have a fitted effect of over 55% in size; also: potency is read from the fitted curve at half-maximal effect
How it was run: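 GH3.TRE-Luc rat pituitary cells (two TREs driving luciferase) were dosed with compound, then stimulated with 1 nM T3 (final) for 23.5 h at 37 C. ONE-Glo luminescence was the read-out, with CellTiter-Fluor fluorescence as the cytotoxicity counter-screen.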

[9] = qHTS assay to identify small molecule antagonists of the estrogen receptor alpha (ER-alpha) signaling pathway - cell viability counter screen (AID 743074; calls by dose curve; also: nearly all actives have a fitted effect of over 45% in size; also: potency is read from the fitted curve at half-maximal effect); conditions: ERalpha-bla HEK293 viability, CellTiter-Glo luminescence, 18 h; series mostly up to 69.4 µM
[10] = biological target: Estrogen receptor (Homo sapiens) (UniProt P03372); assay: qHTS assay to identify small molecule agonists of the estrogen receptor alpha (ER-alpha) signaling pathway (AID 743075; calls by dose curve; also: potency is read from the fitted curve at half-maximal effect); conditions: HEK293 ER-alpha-UAS-bla, beta-lactamase FRET ratio, 18 h; series mostly up to 70.1 µM
Estrogen receptor (Homo sapiens), sequence (P03372 whole entry, looked up): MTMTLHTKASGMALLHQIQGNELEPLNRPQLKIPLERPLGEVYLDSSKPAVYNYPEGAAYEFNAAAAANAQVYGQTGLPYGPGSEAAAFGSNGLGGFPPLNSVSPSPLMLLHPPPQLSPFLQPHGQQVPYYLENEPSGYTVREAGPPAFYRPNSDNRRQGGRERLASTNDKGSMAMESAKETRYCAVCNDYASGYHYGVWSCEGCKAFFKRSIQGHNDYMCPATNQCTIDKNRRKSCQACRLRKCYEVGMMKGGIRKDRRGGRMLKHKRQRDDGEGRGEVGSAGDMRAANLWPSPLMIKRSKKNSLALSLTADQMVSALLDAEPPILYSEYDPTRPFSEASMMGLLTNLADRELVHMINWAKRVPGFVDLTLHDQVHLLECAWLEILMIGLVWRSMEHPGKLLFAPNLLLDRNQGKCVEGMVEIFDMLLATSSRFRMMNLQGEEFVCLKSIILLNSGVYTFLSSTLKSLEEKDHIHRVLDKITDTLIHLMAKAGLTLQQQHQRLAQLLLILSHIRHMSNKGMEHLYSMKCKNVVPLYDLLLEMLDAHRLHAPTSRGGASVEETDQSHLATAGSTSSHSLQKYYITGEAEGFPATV

[11] = qHTS assay to identify small molecule antagonists of the estrogen receptor alpha (ER-alpha) signaling pathway using the BG1 cell line - cell viability counter screen (AID 743081); conditions: BG1Luc4E2 viability, CellTiter-Fluor, 22 h; series mostly up to 70.3 µM;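 also: compound given together with 17beta-estradiol as the ER stimulus; nearly all actives have a fitted effect of over 45% in size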; also: potency is read from the fitted curve at half-maximal effect
Aromatase (Homo sapiens) = Aromatase (Homo sapiens) (UniProt P11511); assay: qHTS assay to identify aromatase inhibitors (AID 743083); conditions: MCF-7 aro ERE, testosterone-driven ERE luciferase, 24 h; series mostly up to 70.3 µM; also: nearly all actives have a fitted effect of over 55% in size; also: potency is read from the fitted curve at half-maximal effect
Aromatase (Homo sapiens), sequence (P11511 whole entry, looked up): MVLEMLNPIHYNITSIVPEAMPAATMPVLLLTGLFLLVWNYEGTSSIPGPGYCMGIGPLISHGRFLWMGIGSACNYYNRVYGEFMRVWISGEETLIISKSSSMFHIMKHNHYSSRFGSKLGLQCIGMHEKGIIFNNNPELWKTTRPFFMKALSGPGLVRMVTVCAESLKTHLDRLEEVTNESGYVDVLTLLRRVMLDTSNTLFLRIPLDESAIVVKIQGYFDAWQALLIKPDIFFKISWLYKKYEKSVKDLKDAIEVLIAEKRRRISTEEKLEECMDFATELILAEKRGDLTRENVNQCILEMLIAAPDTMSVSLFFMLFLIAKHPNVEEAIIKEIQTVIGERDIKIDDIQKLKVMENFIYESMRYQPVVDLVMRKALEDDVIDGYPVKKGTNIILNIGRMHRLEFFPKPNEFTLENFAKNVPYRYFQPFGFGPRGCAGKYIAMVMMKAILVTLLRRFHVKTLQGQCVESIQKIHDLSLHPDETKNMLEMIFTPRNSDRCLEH

[12] = system: thyroid hormone receptor (rat, GH3 cells); assay: qHTS assay to identify small molecule agonists of the thyroid receptor (TR) signaling pathway (AID 743066; calls by dose curve); conditions: GH3.TRE-Luc cells, TR agonist luciferase, 24 h; series mostly up to 83.9 µM
[13] = biological target: Androgen receptor (Homo sapiens) (UniProt P10275); assay: qHTS assay to identify small molecule antagonists of the androgen receptor (AR) signaling pathway (AID 743035; active = well fitted inhibition curve with a large enough effect in the signal ratio in the repeat runs, not every such curve was filed as active; inconclusive = weak or mixed curves, or effect the other way; inactive = no such curve, though single readings can be large or run the other way; the % refers to the signal ratio); conditions: HEK293 AR-UAS-bla, R1881-stimulated, beta-lactamase FRET, 16 h; series mostly up to 58.5 µM
Androgen receptor (Homo sapiens), sequence (P10275 whole entry, looked up): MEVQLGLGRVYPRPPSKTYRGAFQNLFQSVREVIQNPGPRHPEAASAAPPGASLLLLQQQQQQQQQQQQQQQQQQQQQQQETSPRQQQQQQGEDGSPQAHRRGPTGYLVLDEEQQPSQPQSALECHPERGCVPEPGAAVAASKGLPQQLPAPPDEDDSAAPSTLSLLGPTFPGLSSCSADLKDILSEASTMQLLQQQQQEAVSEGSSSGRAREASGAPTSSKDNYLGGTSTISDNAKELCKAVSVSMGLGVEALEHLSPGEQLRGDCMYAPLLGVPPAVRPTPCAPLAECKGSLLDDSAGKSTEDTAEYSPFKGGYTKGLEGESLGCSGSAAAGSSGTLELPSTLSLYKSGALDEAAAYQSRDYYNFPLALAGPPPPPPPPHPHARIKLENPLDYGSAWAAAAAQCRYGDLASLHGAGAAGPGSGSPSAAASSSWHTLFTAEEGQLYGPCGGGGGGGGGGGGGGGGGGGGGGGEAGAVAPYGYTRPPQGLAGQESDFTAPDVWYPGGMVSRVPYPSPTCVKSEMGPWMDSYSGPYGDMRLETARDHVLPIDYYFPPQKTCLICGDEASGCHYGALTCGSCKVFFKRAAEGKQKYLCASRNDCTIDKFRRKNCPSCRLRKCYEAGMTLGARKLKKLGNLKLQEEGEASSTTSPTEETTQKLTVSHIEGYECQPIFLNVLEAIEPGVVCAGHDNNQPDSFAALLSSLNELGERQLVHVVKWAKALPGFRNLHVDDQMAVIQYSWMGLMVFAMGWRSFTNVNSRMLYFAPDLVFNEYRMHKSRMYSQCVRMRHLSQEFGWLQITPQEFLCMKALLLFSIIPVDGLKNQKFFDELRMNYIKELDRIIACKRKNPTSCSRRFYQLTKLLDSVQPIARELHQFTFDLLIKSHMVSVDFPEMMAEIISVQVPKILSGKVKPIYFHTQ
How it was run: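 Steps: seed AR-UAS-bla GripTite HEK293 cells, incubate 4 h at 37C; pin in test compound, then add agonist R1881; incubate 16 h at 37C; add LiveBLAzer B/G FRET substrate, 2 h at room temperature; read fluorescence.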

[14] = biological target: Androgen receptor (Homo sapiens) (UniProt P10275); assay: qHTS assay to identify small molecule agonists of the androgen receptor (AR) signaling pathway (AID 743036; active = well fitted activation curve with a large enough effect in the signal ratio in the repeat runs, with a control signal flat, not every such curve was filed as active; inconclusive = weak or mixed curves, or effect the other way; inactive = no such curve, though single readings can be large or run the other way; the % refers to the signal ratio); conditions: HEK293 AR-UAS-bla GripTite, beta-lactamase FRET ratio, 16 h; series mostly up to 62.4 µM
How it was run: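 Activation was read as beta-lactamase FRET signal from LiveBLAzer B/G substrate, added for 2 h at room temperature. Before that, GeneBLAzer AR-UAS-bla GripTite (HEK293) cells had 16 h compound exposure at 37C.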

[15] = biological target: Androgen receptor (Homo sapiens) (UniProt P10275); assay: qHTS assay to identify small molecule agonists of the androgen receptor (AR) signaling pathway using the MDA cell line (AID 743040; also: nearly all actives have a fitted effect of over 20% in size); conditions: MDA-kb2 AR-luc cells, MMTV luciferase, 16 h, stronger effect = higher value
How it was run: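 Testing was done with the MDA-kb2 AR-luc line, a human breast carcinoma stably transfected with MMTV-luciferase containing AR and GR response elements. Cells were exposed 16 h at 37C before ONE-Glo luminescence detection.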

[16] = biological target: Androgen receptor (Homo sapiens) (UniProt P10275); assay: qHTS assay to identify small molecule antagonists of the androgen receptor (AR) signaling pathway using the MDA cell line (AID 743042; also: nearly all actives have a fitted effect of over 55% in size; also: potency is read from the fitted curve at half-maximal effect); conditions: MDA-kb2 AR-luc, MMTV luciferase, R1881 antagonist, 16 h; series mostly up to 70.3 µM
How it was run: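 MDA-kb2 breast carcinoma cells carrying MMTV-luciferase (AR/GR responsive) were co-treated with compounds and the agonist R1881 for 16 h at 37C. Inhibition read as ONE-Glo luminescence; CellTiter-Fluor fluorescence measured in parallel for cytotoxicity.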

[17] = biological target: Estrogen receptor (Homo sapiens) (UniProt P03372); assay: qHTS assay to identify small molecule agonists of the estrogen receptor alpha (ER-alpha) signaling pathway using the BG1 cell line (AID 743079); conditions: BG1Luc4E2 cells, ERE-luciferase agonist, 22 h; activation: at 70.3 µM (top of the series) unless noted; also: nearly all actives have a fitted effect of over 20% in size
[18] = qHTS assay to identify small molecule antagonists of the estrogen receptor alpha (ER-alpha) signaling pathway using the BG1 cell line (AID 743080; calls by dose curve;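 also: BG1 cells stimulated with 17beta-estradiol alongside compound; nearly all actives have a fitted effect of over 25% in size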; also: potency is read from the fitted curve at half-maximal effect); conditions: BG1Luc4E2 ERE-luciferase antagonist mode, luminescence; series mostly up to 70.3 µM
How it was run: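 Endogenous full-length ER-alpha in BG1-Luc-4E2 cells drives a stably integrated 4×ERE luciferase gene; compounds were tested against 17beta-estradiol over 21.5 h, with luminescence and multiplexed viability fluorescence recorded.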

[19] = biological target: Estrogen receptor (Homo sapiens) (UniProt P03372); assay: qHTS assay to identify small molecule antagonists of the estrogen receptor alpha (ER-alpha) signaling pathway (AID 743069; active = well fitted curve in the direction sought with a large enough effect in the signal ratio in the repeat runs, not every such curve was filed as active; inconclusive = weak or mixed curves, or effect the other way; inactive = no such curve, though single readings can be large or run the other way; the % refers to the signal ratio); conditions: HEK293 ER-alpha-UAS-bla, beta-lactamase ratio, antagonist mode; series mostly up to 69.4 µM
How it was run: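 In this cell-based reporter format, GripTite HEK293 cells harbouring ER-alpha-UAS-bla were grown overnight with 2% charcoal-stripped FBS, dosed with DMSO-dissolved compounds, then challenged with 17beta-estradiol. After 18 hr at 37C, beta-lactamase activity was detected by FRET fluorescence.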
% is scaled to controls: 0 for no effect and ±100 for the full control effect.

N#Cc1c(Cl)c(Cl)c(Cl)c(C#N)c1Cl
active: Potency [1] 21.5 µM and 21.9 µM | Potency [2] 268 nM and 122 nM | Potency [3] 213 nM and 172 nM | Potency [4] 268 nM and 154 nM | Potency [5] 2.41 µM and 1.55 µM | Potency [6] 4.76 µM and 6.11 µM | Potency [7] 847 nM and 193 nM | Potency [8] 476 nM and 172 nM | Potency [9] 42.8 µM and 54.9 µM | Potency [10] 87.1 µM [inconclusive] | Potency [11] 53.4 µM and 61.1 µM | Potency (Aromatase (Homo sapiens)) 1.51 µM and 969 nM

[Cl-].[Cl-].[Cl-].[Fe+3]
inactive: Potency [1] | Potency [2] | Potency [3] | Potency [4] | Potency [5] | Potency [6] | Potency [7] | Potency [8] | Potency [12] | Potency [9] | Potency [11] | Potency (Aromatase (Homo sapiens))

[CH3][Sn]([Cl])([Cl])[Cl]
inactive: Potency [1] | Potency [2] | Potency [3] | Potency [4] | Potency [5] | Potency [6] | Potency [7] | Potency [9] | Potency [11] | Potency (Aromatase (Homo sapiens))

COP(=S)(OC)Oc1ccc(S(=O)(=O)N(C)C)cc1
inactive and 34.4 µM (active): Potency [4]
inactive: Potency [1] | Potency [5] | Potency [13] | Potency [14] | activity change ([15]; at 70.3 µM (top of the series)) -0.992% and -9.46% | Potency [6] | Potency [7] | Potency [12] | Potency [9] | Potency [10] | Potency [17] | Potency [18] | Potency [11]
inactive and 61.1 µM (active): Potency [16] | Potency (Aromatase (Homo sapiens))
active: Potency [2] 19.3 µM

CCOP(=S)(OCC)OP(=S)(OCC)OCC
inactive: Potency [1] | Potency [2] | Potency [4] | Potency [5] | Potency [13] | Potency [14] | activity change ([15]; at 70.3 µM (top of the series)) -0.0098% | Potency [6] | Potency [16] | Potency [7] | Potency [8] | Potency [12] | Potency [9] | Potency [11] | Potency (Aromatase (Homo sapiens))

CCCCSP(=O)(SCCCC)SCCCC
active: Potency [2] 61.1 µM
inactive: Potency [1] | Potency [3] | Potency [4] | Potency [5] | Potency [6] | Potency [8] | Potency [12] | Potency [9] | Potency [11] | Potency (Aromatase (Homo sapiens))

CC(C)(C#N)N=NC(C)(C)C#N
inactive: Potency [1] | Potency [2] | Potency [3] | Potency [4] | Potency [5] | Potency [6] | Potency [7] | Potency [9] | Potency [10] | Potency [17] | Potency [18] | Potency [11] | Potency (Aromatase (Homo sapiens))

CCC[CH2][Sn]([Cl])([CH2]CCC)[CH2]CCC
active: Potency [1] 1.1 µM | Potency [2] 546 nM and 486 nM | Potency [3] 434 nM and 344 nM | Potency [4] 487 nM and 386 nM | Potency [5] 618 nM and 1.1 µM | Potency [6] 1.22 µM and 2.17 µM | Potency [7] 307 nM and 386 nM | Potency [8] 194 nM and 273 nM | Potency [9] 693 nM and 1.55 µM | Potency [18] 274 nM and 486 nM | Potency [11] 2.74 µM and 1.72 µM | Potency (Aromatase (Homo sapiens)) 2.74 µM and 2.17 µM

NC(=O)CN1CCCC1=O
inactive: Potency [1] | Potency [2] | Potency [3] | Potency [4] | Potency [5] | Potency [6] | Potency [7] | Potency [8] | Potency [12] | Potency [9] | Potency [11] | Potency (Aromatase (Homo sapiens))

Cl
inactive and 54.5 µM (active): Potency [2]
inactive: Potency [1] | Potency [4] | Potency [5] | Potency [6] | Potency [7] | Potency [8] | Potency [12] | Potency [9] | Potency [11] | Potency (Aromatase (Homo sapiens))
inactive and 48.6 µM (active): Potency [3]

CCC[CH2][Sn]([Cl])([Cl])[CH2]CCC
active: Potency [1] 6.24 µM and 6.16 µM | Potency [2] 438 nM and 17.2 nM | Potency [3] 276 nM and 17.2 nM | Potency [4] 348 nM and 17.2 nM | Potency [5] 1.4 µM and 389 nM | Potency [6] 1.96 µM and 2.73 µM | Potency [7] 34.4 nM | Potency [8] 49.2 nM and 10.9 nM | Potency [9] 6.24 µM and 2.75 µM | Potency [10] 44.2 µM [inconclusive] and 43.6 µM [inconclusive] | Potency [11] 2.46 µM and 770 nM | Potency (Aromatase (Homo sapiens)) 694 nM and 172 nM

CCNCC
inactive: Potency [1] | Potency [2] | Potency [3] | Potency [4] | Potency [5] | Potency [6] | Potency [7] | Potency [8] | Potency [12] | Potency [9] | Potency [11] | Potency (Aromatase (Homo sapiens))

C=CC(Cl)CCl (stereo not given)
inactive: Potency [1] | Potency [2] | Potency [4] | Potency [5] | Potency [13] | Potency [14] | activity change ([15]; at 95 µM (top of the series)) -0.5% and 0.488% | Potency [6] | Potency [16] | Potency [7] | Potency [8] | Potency [12] | Potency [9] | Potency [11] | Potency (Aromatase (Homo sapiens))

CNC(=O)CSP(=S)(OC)OC
inactive: Potency [1] | Potency [2] | Potency [4] | Potency [5] | Potency [6] | Potency [7] | Potency [8] | Potency [12] | Potency [19] | Potency [9] | Potency [10] | Potency [17] | Potency [18] | Potency [11] | Potency (Aromatase (Homo sapiens))

— PubChem BioAssay (Tox21)
